TDP43 rescue: TDP-43 toxicity inhibition in yeast; 410,000 tested, 1.8% active; TDP-43 expressing yeast growth rescue, BacTiter-Glo, 24 h; AID 652104; Potency, µM (doses to about 46.1 µM), inactives show at the top dose growth rescue (activation), hits mostly activators; also: potency is read from the fitted curve at half-maximal effect; % of control where 0% means no effect; nearly all actives have a fitted effect of over 50% in size
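Yeast cells expressing TDP-43 under galactose induction are exposed to compounds for 24 hr at 30 deg C. BacTiter-Glo luminescence measures growth, so protective compounds score as activators.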
Mito fusion act: blocks mitochondrial division or promotes mitochondrial fusion | S. cerevisiae fusion-defective mutant growth rescue, CellTiterGlo 48 h | Potency, µM (series often up to 46.1 µM), inactives show top-dose growth rescue (activation), hits mostly activators | 320,000 tested, 0.23% active | AID 485298; also: potency is read from the fitted curve at half-maximal effect; % of control where 0% means no effect; nearly all actives have a fitted effect of over 45% in size
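Luminescent cell viability in 1536-well qHTS format served as the measure of rescued growth in ts fusion-mutant S. cerevisiae cultured on non-fermentable YPEG for 48 hours at 37C.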
Apoferritin bind: binds horse apoferritin like a general anesthetic; P02791; apoferritin/1-aminoanthracene competitive binding, fluorescence; Potency, µM (series often up to 77.5 µM), inactives show at the top dose activity change, negative = displacement, hits mostly inhibitors; 350,000 tested, 0.074% active; AID 485281; also: potency is read from the fitted curve at half-maximal effect; % is scaled to controls: 0 for no effect and ±100 for the full control effect; nearly all actives have a fitted effect of over 20% in size
Target sequence (P02791 2-175 limits assumed): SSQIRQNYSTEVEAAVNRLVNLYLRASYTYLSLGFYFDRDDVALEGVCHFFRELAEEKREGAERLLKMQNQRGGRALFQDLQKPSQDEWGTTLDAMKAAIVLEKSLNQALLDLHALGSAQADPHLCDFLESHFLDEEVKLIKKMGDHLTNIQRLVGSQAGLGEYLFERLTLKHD
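Apoferritin-based anesthetic binding model; compound displacement of fluorescent 1-AMA measured as endpoint fluorescence after 10 minutes at room temperature, scaled to free-ligand and complex controls.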
aSyn rescue: rescues yeast growth from alpha-synuclein toxicity; Yeast expressing alpha-synuclein, growth rescue, BacTiter-Glo, 24 h; 370,000 tested, 0.14% active; Potency, µM (highest dose often 46.1 µM), for inactives: at the highest dose growth rescue (activation), usual class: activators; also: potency is read from the fitted curve at half-maximal effect; % of control where 0% means no effect; nearly all actives have a fitted effect of over 65% in size
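Galactose-induced alpha-syn yeast (OD600=0.02, raffinose-pregrown) + pinned cpd, 24 hr, 30 deg C; growth by BacTiter-Glo luminescence. Growth restoration scores as activation.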
Akt phos inh: Akt phosphorylation inhibition; Neuro2A IGF-stimulated pAkt S473 HTRF, 20 min; stronger effect = lower value; activity change, % for hits at 50 µM; 360,000 tested, 0.32% active; AID 651550; in the data active = activity change below about -80%; inconclusive = mostly about -51% to -80%; also: % is scaled to controls: 0 for no effect and ±100 for the full control effect
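Single-point screen (50 µM final compound) in Neuro2A cells stimulated 20 min with 6 nM IGF at 37 deg C. After lysis, Ser473-phosphorylated Akt read by HTRF (ex 330 nm, em 615/665 nm) as the 665/615 ratio.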
CCT modulator: modulators of cytosolic chaperonin (CCT/TRiC) activity. purified chaperonin ATPase assay, HTRF ADP detection, 30 min. activity change, % (concentration not given with the values), hits read low. 360,000 tested, 0.3% active. AID 651819; in the data active = activity change below about -30%; also: % is scaled to controls: 0 for no effect and ±100 for the full control effect
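First, chaperonin was dispensed at 40 nM or 20 nM final depending on batch activity. Next, compounds were pinned at 76 uM and ATP added at 10 uM. After 30 min at 37 °C, ADP detection reagents ran 30 min at ambient temperature.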
The depositor's hits bear a star; i = inactive; u = inconclusive; x = not tested or not shown; [ ] = dose if it differs, or a comment. A selection: hits, their analogues and other compounds. The true share with any hit is near 2.5%. Unless noted, calls follow the shape of the dose curve; as a rule, active = well fitted curve in the direction sought with a large enough effect; inconclusive = small, poorly fitted or top-dose-only effect, or another doubt; inactive = no such curve, though single readings can be large; an effect the other way counts as inactive or inconclusive.

SMILES	TDP43 rescue	Mito fusion act	Apoferritin bind	aSyn rescue	Akt phos inh	CCT modulator
c1ccc(Nc2scc(-c3ccccc3)[n+]2Cc2ccco2)cc1	20µM*	6.8%	u	-20.2%	i	2.2
Cn1nc(C(=O)NCc2ccccn2)c2ccccc2c1=O	4.9%	0.0%	-13.2%	-0.8%	-93.7%*	-0.1
CC1=Nc2ccccc2/C1=C/c1ccc(N(C)C)cc1	x	x	x	27.9%	x	x
Cc1nc2sc(C(=O)N(C)c3ccccc3)c(NC(=O)c3ccccc3Cl)c2c(C)c1C	18.1%	x	u	x	x	x
Cc1c(NS(=O)(=O)c2ccc3c(c2)OCCO3)cccc1-c1nc2cccnc2s1	35.5µM*	20.4%	-7.5%	u	i	0.2
Clc1ccc(OCCn2cnc(Cl)c2Cl)cc1	11.2µM*	-5.4%	-6.6%	19.5%	i	-1.1
Cc1[nH]c(=O)c(Cc2ccccc2)c(O)c1C#N	10.1%	x	x	-0.2%	i	-3.0
COc1ccc(CNc2nc3ccccc3n2CCN2CCOCC2)cc1	-7.7%	-7.3%	-3.7%	-2.6%	i	-45.0*
CC1CC(C)CN(C(=O)/C=C/c2ccc([N+](=O)[O-])s2)C1 (stereo not drawn)	22.4µM*	6.0%	u	1.0%	i	-1.4
N#Cc1ccc(C(=O)NC(=S)NC2CCCCC2)cc1	22.4µM*	x	x	-8.7%	i	1.3
O=C(NCCN1CCOCC1)C1(C(F)(F)F)CC(CCCO)CCCO1 (stereo not drawn)	x	x	0.6%	x	x	x
Cc1cccc(OCc2nc(C#N)c(NCc3ccccc3Cl)o2)c1	28.2µM*	x	46.3%	x	x	x
CCOC(=O)C1=C(C)NC(C)=C(C(=O)OC)[C@H]1c1cccc([N+](=O)[O-])c1	x	x	x	1.0%	x	x
c1ccc(Cc2nn3c(C4COc5ccccc5O4)nnc3s2)cc1 (stereo not drawn)	u	19.8%	u	-31.1%	i	-7.6
Cc1ccc(CNc2cc(C)nc3nc(-c4cccc(C)c4)nn23)cc1	20µM*	x	73.5%	-4.4%	x	x
Nc1nc(-c2ccc(NC(=O)c3ccco3)cc2)cs1	-30.6%	-8.8%	23.2%	-12.6%	i	-2.7
CCC1CCc2sc(C(=O)O)cc2C1 (stereo not drawn)	14.1µM*	-0.4%	-22.4%	17.8%	i	-2.3
CSc1nn(Cc2ccc(Br)cc2)c(N(C(C)=O)C(C)=O)c1S(=O)(=O)c1ccccc1	35.5µM*	x	-3.4%	x	x	x
CC(=O)Nc1ccc(Nc2ncnc3sc4c(c23)CCCC4)cc1	u	x	-4.1%	5.8%	x	x
COc1ccc(C(=O)n2nc(-c3ccco3)nc2NCc2cccs2)cc1OC	21.6%	x	4.9%	x	x	x
Cc1cc(Cl)ccc1C(=O)C1CCCN(C(=O)c2ccsc2)C1 (stereo not drawn)	12.6µM*	x	x	9.9%	i	-2.1
COc1ccc(NC(=O)N[C@@H](CCSC)C(=O)O)cc1Cl	-16.6%	-4.0%	-8.8%	-1.3%	-115.0%*	-1.6
O=C(Nc1nc2ccccc2s1)C1c2ccccc2Oc2ccccc21	10µM*	u	5.2%	-14.9%	i	-0.4
COc1ccc(Cc2nc3c4cnn(-c5ccccc5F)c4ncn3n2)cc1	u	x	-11.2%	x	x	x
O=c1c2ccccc2ncn1CCCSc1ccccc1	12.6µM*	6.0%	-18.3%	13.2%	i	2.2
CCC(Oc1ccccc1)C(=O)Nc1cc(-c2cccc(C)c2)nn1-c1ccccc1 (stereo not drawn)	-9.0%	x	102.4%	x	x	x
CN(C)CC(O)Cn1c2ccc(Br)cc2c2cc(Br)ccc21 (stereo not drawn)	x	x	-10.4%	x	x	x
Cc1cccc(-n2ccnc2SCC(=O)Nc2ccc3c(c2)OCO3)c1	20µM*	x	-2.1%	10.3%	x	x
Cc1ccc(OCCCn2ccnc2)cc1C	-2.7%	1.4%	17.8µM*	-0.1%	i	0.4
Cc1cc(Oc2ccccc2)nc(C#N)n1	x	x	x	-5.3%	x	x

Screening data from PubChem BioAssay.
